Screening data deposited in PubChem BioAssay by National Center for Advancing Translational Sciences (NCATS).
NPR1 antag = human Npr1 receptor antagonism; P16066; HEK293 hNpr1 GloSensor cGMP, ANP-stimulated luminescence; Potency, µM (highest dose often 46.3 µM), most hits filed as inhibitors; hit rate 1.6% among 76,000; AID 1347048; calls by dose curve; note: nearly all actives have a fitted effect of over 60% in size
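HEK293 cells stably expressing human Npr1 and cGMP GloSensor pGS-40F, loaded 2 h with 2% GloSensor reagent, given compound 30 min at room temperature. Luminescence read before and 20 min after 0.1 nM hNppA.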
FLuc inh = inhibitors of firefly (Photinus pyralis) luciferase; Potency, µM (doses to about 115 µM), actives largely listed as inhibitors; AID 1347043; P08659; purified P. pyralis luciferase, luminescence, biochemical; hit rate 2.5% among 76,000; note: nearly all actives have a fitted effect of over 65% in size
Target sequence (P08659 whole entry, looked up): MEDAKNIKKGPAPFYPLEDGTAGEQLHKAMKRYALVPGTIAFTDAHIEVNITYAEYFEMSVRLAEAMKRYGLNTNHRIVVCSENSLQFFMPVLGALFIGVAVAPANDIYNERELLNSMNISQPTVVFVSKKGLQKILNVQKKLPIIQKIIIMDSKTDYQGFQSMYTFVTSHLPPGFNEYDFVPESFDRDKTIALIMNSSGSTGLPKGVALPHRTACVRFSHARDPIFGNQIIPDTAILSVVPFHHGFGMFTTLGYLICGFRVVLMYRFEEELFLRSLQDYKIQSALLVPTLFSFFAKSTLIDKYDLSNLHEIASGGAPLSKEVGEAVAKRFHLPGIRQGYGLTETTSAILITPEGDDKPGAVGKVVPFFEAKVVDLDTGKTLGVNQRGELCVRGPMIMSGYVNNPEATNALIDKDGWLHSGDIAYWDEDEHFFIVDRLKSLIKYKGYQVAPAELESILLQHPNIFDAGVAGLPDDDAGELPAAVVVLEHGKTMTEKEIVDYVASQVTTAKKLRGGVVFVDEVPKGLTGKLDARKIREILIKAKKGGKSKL
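Inhibitors were tested against purified firefly luciferase in a biochemical, low-substrate format (both substrates at 10uM) and luminescence measured with a CCD imager.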
HEK293 tox = kills HEK 293 cells | HEK 293 viability, ATP luminescence (CellTiter-Glo), 48-72 h | Potency, µM (titrated, usually from 115 µM), actives largely listed as inhibitors | hit rate 6.6% among 94,000; note: nearly all actives have a fitted effect of over 60% in size
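CellTiter-Glo luminescence (cellular ATP) was read after 48 or 72 hr of compound exposure at 37 degree Celsius. Cells were HEK 293 plated at 250 cells/well.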
NIH3T3 tox = kills NIH 3T3 cells. Potency, µM (doses to about 96.7 µM), usual class: inhibitors. NIH 3T3 viability, CellTiter-Glo ATP luminescence, 48-72 h. hit rate 4.3% among 94,000. AID 1345082; note: nearly all actives have a fitted effect of over 55% in size
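Cytotoxicity is measured as loss of cellular ATP: NIH 3T3 cells (400/well) are exposed to compound for 48 or 72 hr at 37 °C, then CellTiter-Glo luminescence is imaged after 10 min at room temperature.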
A number is an active result; i = inactive; ? = inconclusive; nt = no result given. Most compounds without a hit are left out; they make up all but 11% or so of the library. Unless noted, calls come from the whole dose curve; as a rule, active = well fitted curve in the direction sought with a large enough effect; inconclusive = small, poorly fitted or top-dose-only effect, or another doubt; inactive = no such curve, though single readings can be large; an effect the other way counts as inactive or inconclusive.

SMILES	NPR1 antag	FLuc inh	HEK293 tox	NIH3T3 tox
O=C(c1ccoc1)N1CCC2(CC1)N=C(c1cccc(Br)c1)NO2	i	i	i	i
CC(C)n1ccnc1CN1CCc2onc(-c3ccc(Cl)cc3)c2C1	i	i	?	?
COc1cccc(-c2cc(C3CCN(C(=O)Nc4cc(Cl)ccc4C)CC3)[nH]n2)c1	i	?	44.7µM	?
COc1cc(F)ccc1-c1cc(C(=O)NCc2c(C)cc(C)[nH]c2=O)c2c(c1)ncn2C	i	?	?	25.1µM
COc1cccc(-c2cnc3n[nH]c(-c4ccc5c(c4)OCO5)c3n2)c1	i	i	?	50µM
COc1ccc2[nH]c(C(=O)NC3CCc4nn(C)c(=O)n4CC3)cc2c1 (stereo not drawn)	i	i	i	i
O=C(NCc1ccc(Cl)cc1)C1CCCN(c2ccnc3ccnn23)C1 (stereo not drawn)	nt	nt	50.1µM	?
COc1ccc(-c2cc(N3CCCN(C(=O)c4cc5ccccc5[nH]4)CC3)n[nH]2)cc1	i	?	45µM	35µM
CC1=C[C@@H](CNC(=O)CCCC(=O)O)[C@H](C(C)C)C[C@H]1Cc1nc2ccccc2n1C	i	i	i	i
Cc1nn2c(c1-c1cccc3cn[nH]c13)N(C(=O)Cc1ccccc1)CCC2	i	i	i	44.7µM
COc1ccc(CNC(=O)c2ccc3nnc(-c4ccc(Cl)cc4)n3c2)cc1	nt	nt	i	?
COC1CN(c2ccc(C)cc2)C12CCN(C(=O)c1cccnc1)CC2 (stereo not drawn)	nt	nt	i	i
CC(C)N1CC[C@H](c2nnc(-c3ccccc3F)o2)C1	i	39.8µM	i	i
COc1ccc(-c2ccnc(-c3nnc(C)n3C(C)C)c2)cc1OC	i	i	i	100µM
COc1ccc(-c2ccc(C(=O)Nc3ccccc3Cl)cc2)nn1	nt	nt	?	i
COc1cccc(-c2ccc(C(=O)N3CCC(N[S+](=O)([O-])c4cccc(C(F)(F)F)c4)CC3)cc2)c1	nt	nt	11µM	?
O=C(c1ccccc1F)N1CCC2(CC1)CC(N(Cc1ccccc1)C1CC1)CCO2 (stereo not drawn)	i	i	?	?
CC1=C[C@@H](CN2CCCCC2)[C@H](C(C)C)C[C@H]1Cc1nnc(-c2cncn2C)o1	i	i	100µM	?
CN(C)c1ccc(CN2CCNc3cc(-c4ccccc4)ncc3C2)cc1	i	i	?	?
c1ccc(-c2cc3c(cn2)NCCN(CC2CC2)C3)cc1	i	?	i	?
COc1cccc(CNC(=O)c2ccc3nnc(Cc4ccco4)n3c2)c1	nt	nt	i	?
Cn1cc(-c2cccc(CO)c2)c2nc(COc3ccc(Cl)cc3)cn2c1=O	i	?	63µM	?
CN1CC2(CCCN(CC3CC3)C2)c2cc(C(=O)NCCOc3ccccc3)ccc21 (stereo not drawn)	i	i	100µM	79µM
COc1ccc(NC(=O)CN2C(=O)NC(c3ccc(Cl)cc3)C3=C2COC3=O)cc1Cl (stereo not drawn)	i	?	?	25µM
COCCN1C(=O)[C@@H]2C[C@@H](CN2C2CCCC2)Oc2ccccc21	i	i	?	i
SMILES	NPR1 antag	FLuc inh	HEK293 tox	NIH3T3 tox
O=C(CCc1ccnc(N2CCOCC2)c1)Nc1ccc2c(c1)OCO2	i	35µM	i	i
Cn1cc(CN2CCOC[C@H]2c2nc(C(C)(C)C)co2)c2ccccc21	i	i	89.1µM	?
Cc1ccc(CNC(=O)c2ccc3c(c2)CN(Cc2ccncc2F)CCO3)cc1	?	i	?	?
CN(C)c1cccc(C(=O)N2CCCN(c3cc(-c4ccc(F)cc4)[nH]n3)CC2)c1	i	22µM	?	i
CN1CC[C@H](c2nc3ccc(C(F)(F)F)cc3[nH]2)C1	i	?	112µM	?
CC(=O)NCC1CN(C(=O)NCc2ccc(OC(F)(F)F)cc2)CC12CCCCC2 (stereo not drawn)	nt	nt	i	?
Cc1cc(C)cc(C(=O)N2CCC(Cc3nc(-c4ccccc4)no3)CC2)c1	?	i	?	?
COc1ccc(OC)c(NC(=O)c2ccc3c(c2)C(O)CCCCCN3C)c1 (stereo not drawn)	?	i	?	?
CC(C)c1ccc(CN2CC[C@@H]3OCC(=O)N(Cc4ccccc4)[C@H]3CC2)cc1	?	i	31.6µM	35.5µM
Cc1cncnc1C1CCN(c2cc(C3CC(N)C3)ncn2)CC1 (stereo not drawn)	i	i	i	i
COc1ccc(NC(=O)C2CCN(c3cc(C(F)(F)F)ncn3)CC2)cc1OC	i	i	?	i
CC(C)N1CCN(C(=O)C2CCN(c3cnn(Cc4ccccc4)c(=O)c3)C2)CC1 (stereo not drawn)	nt	nt	i	i
CC1(C)[C@H](Cc2cc(-c3ccc(F)cc3)on2)C[C@@H]1NC1CCC1	i	i	40µM	35µM
COc1ccc2[nH]c(C[C@@H]3C[C@@H](C(C)C)[C@H](CNC(=O)c4cccnc4)C=C3C)nc2n1	i	i	56µM	?
Cc1ccsc1CN1CCC(Oc2cc(Cl)ccc2C(=O)N2CCCCC2)CC1	i	i	45µM	?
Cc1nc(N2CCN(C(=O)c3ccc(F)c(Cl)c3)CC2)cc(C(F)(F)F)n1	i	i	?	i
Cc1cc(CNC(=O)c2cc(-c3ccco3)nc3c(Cl)cccc23)no1	i	i	i	?
Cc1nnc(-c2cc(-c3ccc(N4CCOCC4)cc3)ccn2)n1C1CCCCC1	i	?	79µM	?
Cc1noc(C)c1S(=O)(=O)N1CCOC[C@H](Oc2ccc(C(F)(F)F)cc2)C1	i	i	63µM	?
CCOc1ccc(NC(=O)c2cc3c(N4CCSCC4)nc(C)cn3n2)cc1	i	i	i	i
C[S+](=O)([O-])CCn1ncc2cc(OCC3CCN(Cc4ccccc4)CC3)ccc21	i	i	?	?
Cc1ccc(C2Cn3nnc(C(=O)N4CCC(C(=O)NCc5cccc(C)c5)CC4)c3CO2)cc1 (stereo not drawn)	i	?	i	i
CC1=C[C@@H](CN(C)C)[C@H](C(C)C)C[C@H]1Cc1nc2c(C)cccc2[nH]1	i	i	100µM	89.1µM
Fc1ccc(CNC[C@H]2Cn3cc(-c4ccccc4)nc3CO2)cc1	i	i	?	?
COc1cc(OC)cc(C(=O)N2CCN(c3cc(-c4ccc(Cl)cc4)[nH]n3)CC2)c1	?	i	?	35µM
SMILES	NPR1 antag	FLuc inh	HEK293 tox	NIH3T3 tox
O=C(COc1ccccc1)NCCn1cccc1-c1nc(-c2ccc3c(c2)OCO3)no1	i	?	i	i
Cn1cc(CN2CCNc3cnc(-c4ccccc4)cc3C2)cn1	i	i	?	32µM
COc1ccc(C(=O)N2CCC3(CC2)N=C(c2ccc(C)cc2)NO3)cc1	i	?	?	i
Cc1ccc(NC(=O)CCC[C@H]2NC[C@@H]3C[C@H]2CN(Cc2ccccc2)C3)cc1	i	i	?	?
C=CCS(=O)(=O)N1CCCC(CCc2cccc(OC)c2)C1 (stereo not drawn)	i	i	?	i
COc1ccc(NC(=O)CC2CCCN(c3cnn(CC4CC4)c(=O)c3)C2)cc1 (stereo not drawn)	i	i	?	28.2µM
